Results: PubChem BioAssay (Tox21)
Results filed as inconclusive are left out. Activity calls are given as the source filed them. Unless noted, the call rests on the fitted dose curve; in most records, active means well fitted curve in the direction sought with a large enough effect in the repeat runs; inconclusive means weak or mixed curves; inactive means no such curve, though single readings can be large; an effect the other way counts as inactive or inconclusive.

Tests used:
[1] = qHTS assay to identify small molecule antagonists of the sonic hedgehog signaling (Shh) pathway (AID 1259369; calls by dose curve; further: nearly all actives have a fitted effect of over 45% in size)
Summary of the method: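 NIH/3T3 stable Gli1-Luc clone, 2,000 cells/well, 4hr settle; cpd + conditioned medium 24hr; Luc reagent 30min RT; luminescence.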

[2] = target: Estrogen receptor beta (Homo sapiens) (UniProt Q92731); experiment: qHTS assay to identify small molecule agonists of the estrogen receptor beta (ER-beta) signaling pathway (AID 1259377; active means well fitted activation curve with a large enough effect in the signal ratio in the repeat runs, not every such curve was filed as active; the % refers to the signal ratio)
Sequence of Estrogen receptor beta (Homo sapiens) (Q92731 whole entry, looked up, the tested form may be a part): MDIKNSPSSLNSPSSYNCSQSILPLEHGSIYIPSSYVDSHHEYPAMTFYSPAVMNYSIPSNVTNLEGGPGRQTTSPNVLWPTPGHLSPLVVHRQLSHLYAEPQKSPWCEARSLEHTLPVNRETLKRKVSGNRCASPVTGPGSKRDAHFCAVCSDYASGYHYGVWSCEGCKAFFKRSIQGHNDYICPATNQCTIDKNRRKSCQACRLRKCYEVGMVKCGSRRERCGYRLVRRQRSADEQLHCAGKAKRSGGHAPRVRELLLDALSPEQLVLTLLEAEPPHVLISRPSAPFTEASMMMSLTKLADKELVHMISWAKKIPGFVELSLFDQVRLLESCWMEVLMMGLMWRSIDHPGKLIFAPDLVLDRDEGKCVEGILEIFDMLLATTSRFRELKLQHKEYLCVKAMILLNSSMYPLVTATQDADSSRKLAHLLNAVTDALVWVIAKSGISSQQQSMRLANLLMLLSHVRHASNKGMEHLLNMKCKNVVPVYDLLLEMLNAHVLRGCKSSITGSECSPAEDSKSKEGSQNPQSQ
Summary of the method: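 Agonist mode cell assay in GripTite HEK293T cells expressing an ER-beta fusion that drives beta-lactamase from an Upstream Activator Sequence; 16 hr compound exposure at 37C, then 2 h LiveBLAzer B/G FRET substrate at room temperature, fluorescence read-out.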

[3] = target: Estrogen receptor beta (Homo sapiens) (UniProt Q92731); experiment: qHTS assay to identify small molecule antagonists of the estrogen receptor beta (ER-beta) signaling pathway (AID 1259378; active means well fitted inhibition curve with a large enough effect in the signal ratio in the repeat runs, not every such curve was filed as active; the % refers to the signal ratio)
Summary of the method: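 ER-beta-UAS-bla HEK293T cells in 2% charcoal-stripped FBS medium treated with compound plus 1nM final 17-beta-estradiol for 16 hr at 37C. Beta-lactamase reporter read by FRET substrate fluorescence after 2 hours at room temperature.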

[4] = qHTS assay to identify small molecule agonists of the androgen receptor (AR) signaling pathway in the presence of an antagonist - cell viability counter screen (AID 1259379);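 further: MDA-kb2 human breast cancer cells carrying an MMTV luciferase reporter; series mostly up to about 92 µM; nearly all actives have a fitted effect of over 25% in size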
Summary of the method: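 MDA-kb2 viability measured by CellTiter-Fluor fluorescence in the same wells as the luciferase signal; nilutamide 3.0uM final; 15-point compound titration; 16 hr at 37C.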

[5] = qHTS assay to identify small molecule agonists of the estrogen receptor beta (ER-beta) signaling pathway - cell viability counter screen (AID 1259380); further: nearly all actives have a fitted effect of over 30% in size
Summary of the method: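 Measured: luminescence from CellTiter-Glo after 30 min at room temperature, added to wells already read for the LiveBLAzer FRET reporter (2 hr substrate); ER-beta-UAS-bla HEK293T cells had 16 hr compound treatment at 37C, 5% CO2.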

[6] = qHTS assay to identify small molecule antagonists of the estrogen receptor beta (ER-beta) signaling pathway - cell viability counter screen (AID 1259382); further: series mostly up to about 92 µM; nearly all actives have a fitted effect of over 55% in size
Summary of the method: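 Readout: luminescence, CellTiter-Glo, same wells as bla assay. System: ER-beta-UAS-bla GripTite HEK293T, 2% charcoal-stripped FBS. Exposure: compounds plus 1nM 17-beta-estradiol, 16 hr, 37C.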

[7] = target: Estrogen receptor (Homo sapiens) (UniProt P03372); experiment: qHTS assay to identify small molecule agonists of the estrogen receptor alpha (ER-alpha) signaling pathway in the presence of an antagonist (AID 1259383; calls by dose curve; further: top concentration of the series differs between compounds; nearly all actives have a fitted effect of over 15% in size)
Sequence of Estrogen receptor (Homo sapiens) (P03372 whole entry, looked up): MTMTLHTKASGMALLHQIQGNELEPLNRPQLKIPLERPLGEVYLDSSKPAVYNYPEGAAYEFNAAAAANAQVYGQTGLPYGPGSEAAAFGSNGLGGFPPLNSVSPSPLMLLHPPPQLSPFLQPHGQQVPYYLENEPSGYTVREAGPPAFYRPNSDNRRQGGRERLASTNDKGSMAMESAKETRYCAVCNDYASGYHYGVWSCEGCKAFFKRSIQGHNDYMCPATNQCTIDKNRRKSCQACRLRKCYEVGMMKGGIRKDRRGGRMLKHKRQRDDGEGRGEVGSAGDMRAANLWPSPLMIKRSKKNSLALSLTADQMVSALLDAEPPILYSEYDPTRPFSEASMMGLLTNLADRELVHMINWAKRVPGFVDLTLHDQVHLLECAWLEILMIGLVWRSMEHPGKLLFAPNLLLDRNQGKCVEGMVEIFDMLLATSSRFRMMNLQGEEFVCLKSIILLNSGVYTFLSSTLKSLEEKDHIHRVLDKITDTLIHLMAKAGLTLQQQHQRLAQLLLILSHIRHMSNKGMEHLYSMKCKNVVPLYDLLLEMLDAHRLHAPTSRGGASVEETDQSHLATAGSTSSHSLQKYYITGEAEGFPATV
Summary of the method: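 Quantitative HTS confirmation: compounds titrated at 15 concentrations onto estrogen-deprived VM7Luc4E2 cells carrying a four-ERE luciferase construct, with ICI-182,780 present at 10.0nM final. Signal is luminescence after 22hr exposure.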

[8] = qHTS assay to identify small molecule agonists or antagonists of the thyroid stimulating hormone receptor (TSHR) signaling pathway - wild type cell line counter screen (AID 1259384; calls by dose curve)
Summary of the method: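 Wild-type Hek293 cells, 800/well, 18 h at 37C, then compound with Ro20-1724 for 30 min RT. cAMP by HTRF (cAMP-d2/anti-cAMP cryptate), 1 h RT, fluorescence read. 15 concentrations, triplicates.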

[9] = target: Thyrotropin receptor (Homo sapiens) (UniProt P16473); experiment: qHTS assay to identify small molecule antagonists of the thyroid stimulating hormone receptor (TSHR) signaling pathway (AID 1259385; calls by dose curve; further: nearly all actives have a fitted effect of over 20% in size)
Sequence of Thyrotropin receptor (Homo sapiens) (P16473 whole entry, looked up): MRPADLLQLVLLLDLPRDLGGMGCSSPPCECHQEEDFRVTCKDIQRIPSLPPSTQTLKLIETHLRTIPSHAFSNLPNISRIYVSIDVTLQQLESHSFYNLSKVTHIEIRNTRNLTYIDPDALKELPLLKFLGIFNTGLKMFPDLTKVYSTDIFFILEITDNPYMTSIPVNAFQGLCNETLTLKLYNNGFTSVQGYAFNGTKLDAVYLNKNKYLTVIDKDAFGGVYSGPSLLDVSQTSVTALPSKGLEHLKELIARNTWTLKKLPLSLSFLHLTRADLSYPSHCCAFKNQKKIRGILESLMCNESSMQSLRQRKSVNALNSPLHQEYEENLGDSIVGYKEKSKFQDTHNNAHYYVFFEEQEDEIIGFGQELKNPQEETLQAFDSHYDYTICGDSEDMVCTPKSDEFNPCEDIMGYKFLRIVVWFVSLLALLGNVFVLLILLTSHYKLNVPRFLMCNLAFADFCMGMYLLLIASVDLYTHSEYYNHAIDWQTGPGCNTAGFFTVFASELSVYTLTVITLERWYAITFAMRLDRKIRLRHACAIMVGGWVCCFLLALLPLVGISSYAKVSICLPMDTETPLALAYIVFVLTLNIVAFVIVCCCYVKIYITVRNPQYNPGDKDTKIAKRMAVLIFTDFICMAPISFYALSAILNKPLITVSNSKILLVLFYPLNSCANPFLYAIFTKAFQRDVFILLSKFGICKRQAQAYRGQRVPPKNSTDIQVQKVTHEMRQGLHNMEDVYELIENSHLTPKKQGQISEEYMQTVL
Summary of the method: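 TSHR-HEK293 cells (800/well) plated 18 h, then compounds with Ro20-1724 and TSH at 1.5 ng/mL final, 30 min at room temperature. cAMP quantified by HTRF (cAMP-d2/anti-cAMP-cryptate, 1 h); 15 concentrations in triplicate.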

[10] = qHTS assay to identify small molecule agonists of the estrogen receptor alpha (ER-alpha) signaling pathway in the presence of an antagonist - cell viability counter screen (AID 1259386);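 further: series mostly up to about 92 µM; cells exposed to compounds for 22 h at 37 °C before the viability read; nearly all actives have a fitted effect of over 30% in size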
Summary of the method: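 The test measures whether compounds kill ER-alpha reporter cells (VM7Luc4E2) under antagonist co-treatment (ICI-182,780, 10.0nM). Fluorescence from CellTiter-Fluor is read after a 22hr exposure.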

[11] = target: Progesterone receptor (Homo sapiens) (UniProt P06401); experiment: qHTS assay to identify small molecule agonists of the progesterone receptor (PR) signaling pathway (AID 1346784; calls by dose curve; further: nearly all actives have a fitted effect of over 30% in size)
Sequence of Progesterone receptor (Homo sapiens) (P06401 whole entry, looked up): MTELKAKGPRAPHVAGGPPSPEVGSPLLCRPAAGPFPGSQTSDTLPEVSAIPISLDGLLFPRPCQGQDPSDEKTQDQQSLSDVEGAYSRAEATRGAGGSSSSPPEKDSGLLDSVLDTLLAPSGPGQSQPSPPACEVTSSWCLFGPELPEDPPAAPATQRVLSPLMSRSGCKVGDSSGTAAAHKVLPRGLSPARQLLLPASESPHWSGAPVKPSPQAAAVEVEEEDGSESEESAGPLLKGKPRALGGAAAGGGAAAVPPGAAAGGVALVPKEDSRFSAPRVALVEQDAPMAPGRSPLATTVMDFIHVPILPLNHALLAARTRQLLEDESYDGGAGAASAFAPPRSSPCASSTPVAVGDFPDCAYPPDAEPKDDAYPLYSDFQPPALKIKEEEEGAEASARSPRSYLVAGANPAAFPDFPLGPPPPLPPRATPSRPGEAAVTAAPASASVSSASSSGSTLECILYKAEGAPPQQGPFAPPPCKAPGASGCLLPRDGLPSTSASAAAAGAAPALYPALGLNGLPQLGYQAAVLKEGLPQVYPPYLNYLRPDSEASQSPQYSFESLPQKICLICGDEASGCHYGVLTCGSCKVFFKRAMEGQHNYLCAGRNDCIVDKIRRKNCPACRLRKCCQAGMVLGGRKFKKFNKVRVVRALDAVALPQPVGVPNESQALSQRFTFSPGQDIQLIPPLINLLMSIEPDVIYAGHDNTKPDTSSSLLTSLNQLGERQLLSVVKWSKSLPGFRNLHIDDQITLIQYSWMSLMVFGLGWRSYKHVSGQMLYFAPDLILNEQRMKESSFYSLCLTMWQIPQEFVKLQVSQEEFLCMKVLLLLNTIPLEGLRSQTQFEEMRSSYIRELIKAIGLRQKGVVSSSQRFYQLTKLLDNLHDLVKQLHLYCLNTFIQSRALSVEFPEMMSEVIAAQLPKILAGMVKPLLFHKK
Summary of the method: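 Cells (PR-UAS-bla HEK 293T, GripTite) were plated in assay medium containing 2% charcoal-stripped FBS and incubated 6 hr. Test compounds in DMSO were added for 16 hr at 37C. FRET substrate was then loaded for 2 hr at room temperature before fluorescence reading.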

[12] = target: Progesterone receptor (Homo sapiens) (UniProt P06401); experiment: qHTS assay to identify small molecule antagonists of the progesterone receptor (PR) signaling pathway (AID 1346795; active means well fitted inhibition curve with a large enough effect in the signal ratio in the repeat runs, not every such curve was filed as active; the % refers to the signal ratio)
Summary of the method: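 Antagonist mode: compounds tested against 1 nM (final) promegestone stimulation in HEK293T cells expressing PR-UAS-bla reporter, 16 hr at 37C, 5% CO2; beta-lactamase activity detected via B/G FRET substrate after 2 hr at room temperature.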

[13] = qHTS assay to identify small molecule antagonists of the progesterone receptor (PR) signaling pathway - cell viability counter screen (AID 1346798); further: series mostly up to about 92 µM; nearly all actives have a fitted effect of over 50% in size
Summary of the method: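 Counter screen for cytotoxicity: viability of PR-UAS-bla HEK293T cells was measured with CellTiter-Glo luminescence following 16 hr compound exposure in the presence of R5020.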

[14] = qHTS assay to identify small molecule agonists of the progesterone receptor (PR) signaling pathway - cell viability counter screen (AID 1346799; calls by dose curve; further: nearly all actives have a fitted effect of over 45% in size)
Summary of the method: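 Cells (PR-UAS-bla HEK293T) are plated at 3,000/well in 2% charcoal-stripped FBS medium, rested 6 hr, dosed and incubated 16 hr at 37C. CellTiter-Glo is then added and luminescence measured after 30 min at room temperature.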

[15] = qHTS assay to identify small molecule antagonists of the TGF-beta/Smad signaling pathway - cell viability counter screen (AID 1346824); further: nearly all actives have a fitted effect of over 50% in size
Summary of the method: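 SBE-bla HEK 293T cells, incubated overnight, then compound plus 0.25 ng/mL TGF-beta1 (stock added) for 5 hr at 37 C. Viability was read in the same wells by CellTiter-Glo luminescence after 30 min at room temperature.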

[16] = qHTS assay to identify small molecule agonists of the TGF-beta/Smad signaling pathway - cell viability counter screen (AID 1346829); further: top concentration of the series differs between compounds; nearly all actives have a fitted effect of over 45% in size
Summary of the method: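 Compound-treated SBE-bla HEK 293T cells (5 hr, 37 C) were assessed for viability with CellTiter-Glo in parallel with the reporter read.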

[17] = qHTS assay to identify small molecule agonists of the TGF-beta/Smad signaling pathway (AID 1346859; active means well fitted activation curve with a large enough effect in the signal ratio in the repeat runs, not every such curve was filed as active; the % refers to the signal ratio; further: series mostly up to about 77 µM)
Summary of the method: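 Reporter line: HEK 293T with stably integrated SBE-controlled beta-lactamase. Compound exposure lasts 5 hr at 37 C and 5% CO2; substrate loading follows for 2 hr at room temperature, with emission read at 460 and 530 nm.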

[18] = target: Thyrotropin-releasing hormone receptor (Homo sapiens) (UniProt P34981); experiment: qHTS assay to identify small molecule antagonists of the thyrotropin-releasing hormone receptor (TRHR) signaling pathway (AID 1346877; active means well fitted inhibition curve with a large enough effect in the repeat runs, not every such curve was filed as active; further: series mostly up to about 51 µM)
Sequence of Thyrotropin-releasing hormone receptor (Homo sapiens) (P34981 whole entry, looked up): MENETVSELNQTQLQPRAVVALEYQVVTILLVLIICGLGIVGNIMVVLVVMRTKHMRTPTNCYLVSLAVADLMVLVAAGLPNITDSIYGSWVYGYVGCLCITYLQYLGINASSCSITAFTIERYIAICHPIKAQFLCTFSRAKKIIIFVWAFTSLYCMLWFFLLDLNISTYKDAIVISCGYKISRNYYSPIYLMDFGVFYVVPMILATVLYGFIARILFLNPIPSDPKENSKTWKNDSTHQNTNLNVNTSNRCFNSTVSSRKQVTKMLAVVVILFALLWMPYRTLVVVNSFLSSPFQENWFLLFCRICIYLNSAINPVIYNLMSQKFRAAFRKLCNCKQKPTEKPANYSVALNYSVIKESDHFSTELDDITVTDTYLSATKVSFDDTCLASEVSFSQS
Summary of the method: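 Overnight-plated (18 h, 37 °C) HEK293 cells expressing TRHR were dye-loaded 2 h, treated with compound, then stimulated with TRH at 1 nM final. Fluorescence intensity was captured every second for 3 min.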

[19] = target: Thyrotropin-releasing hormone receptor (Homo sapiens) (UniProt P34981); experiment: qHTS assay to identify small molecule agonists of the thyrotropin-releasing hormone receptor (TRHR) signaling pathway (AID 1346891; calls by dose curve;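 further: HEK293 cells expressing TRHR with calcium dye readout; series mostly up to about 58 µM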)
Summary of the method: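 Cells: TRHR-Hek293, seeded and incubated 18 h. Dye loading: 2 h at 37 °C. Compound added from DMSO stock by pin tool. Read-out: kinetic calcium fluorescence over 3 min.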

[20] = target: Androgen receptor (Homo sapiens) (UniProt P10275); experiment: qHTS assay to identify small molecule agonists of the androgen receptor (AR) signaling pathway in the presence of an antagonist (AID 1259381; calls by dose curve; further: nearly all actives have a fitted effect of over 15% in size)
Sequence of Androgen receptor (Homo sapiens) (P10275 whole entry, looked up): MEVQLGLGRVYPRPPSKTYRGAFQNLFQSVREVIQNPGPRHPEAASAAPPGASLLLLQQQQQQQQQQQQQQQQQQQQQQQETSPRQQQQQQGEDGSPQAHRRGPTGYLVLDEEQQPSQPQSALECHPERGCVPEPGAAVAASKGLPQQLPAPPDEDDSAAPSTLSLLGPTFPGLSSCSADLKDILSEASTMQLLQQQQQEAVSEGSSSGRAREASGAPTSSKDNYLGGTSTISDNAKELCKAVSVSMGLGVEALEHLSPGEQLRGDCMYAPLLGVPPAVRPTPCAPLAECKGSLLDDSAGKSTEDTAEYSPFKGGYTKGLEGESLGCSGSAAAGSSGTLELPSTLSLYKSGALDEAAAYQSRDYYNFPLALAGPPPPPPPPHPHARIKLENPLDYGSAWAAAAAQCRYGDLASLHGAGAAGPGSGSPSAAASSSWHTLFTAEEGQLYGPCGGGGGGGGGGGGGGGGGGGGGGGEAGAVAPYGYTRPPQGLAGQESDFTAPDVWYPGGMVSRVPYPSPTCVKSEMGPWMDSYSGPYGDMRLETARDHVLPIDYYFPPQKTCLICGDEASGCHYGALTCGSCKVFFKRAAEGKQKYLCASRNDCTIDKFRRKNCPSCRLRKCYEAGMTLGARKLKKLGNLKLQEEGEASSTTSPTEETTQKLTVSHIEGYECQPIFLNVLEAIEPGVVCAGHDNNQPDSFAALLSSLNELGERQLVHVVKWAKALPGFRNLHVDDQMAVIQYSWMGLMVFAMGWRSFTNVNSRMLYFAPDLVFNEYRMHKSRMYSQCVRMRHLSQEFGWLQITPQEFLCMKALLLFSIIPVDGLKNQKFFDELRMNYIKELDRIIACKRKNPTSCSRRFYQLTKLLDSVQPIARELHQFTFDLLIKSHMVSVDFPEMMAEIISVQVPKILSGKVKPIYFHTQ
Summary of the method: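 Luminescent ONE-Glo read, 30min at room temperature, follows 16hr compound exposure (15 concentrations) of MDA-kb2 cells at 37C, 0% CO2, with nilutamide added at 3.0uM final.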

Measured: Potency

CC(C)=CCC/C(C)=C/CC/C(C)=C/CCC(=O)OC/C=C(\C)CCC=C(C)C
inactive: [1] | [2] | [3] | [4] | [5] | [6] | [7] | [8] | [9] | [10] | [11] | [12] | [13] | [14] | [15] | [16] | [17] | [18] | [19]

C[C@H]1C[C@H](O)c2ccsc2S1(=O)=O
inactive: [1] | [2] | [3] | [4] | [5] | [20] | [6] | [7] | [8] | [9] | [10] | [11] | [12] | [13] | [14] | [16] | [17] | [18] | [19]

Cc1cscn1
inactive: [1] | [2] | [3] | [4] | [5] | [20] | [6] | [7] | [8] | [10] | [11] | [12] | [13] | [14] | [15] | [16] | [17]

CC=C(Cl)Cl
inactive: [1] | [2] | [3] | [4] | [5] | [6] | [7] | [8] | [9] | [10] | [11] | [12] | [13] | [14] | [15] | [16] | [17] | [18] | [19]

COC(=O)CCS
inactive: [1] | [2] | [3] | [4] | [5] | [6] | [7] | [9] | [10] | [11] | [12] | [13] | [15] | [16] | [17] | [19]

CC(=O)c1cc2ccccc2s1
inactive: [1] | [2] | [3] | [4] | [5] | [6] | [7] | [8] | [9] | [10] | [11] | [12] | [13] | [14] | [15] | [16] | [17]

CCc1ccccc1
inactive: [1] | [2] | [3] | [4] | [5] | [6] | [7] | [8] | [9] | [10] | [13] | [14] | [15] | [16] | [17] | [18] | [19]
